Laboratory results as given in PubChem BioAssay AID1159580 (chemical genetic matrix, 2015).
Values joined by “and” are separate entries in the source; they are usually repeats but may differ in a detail not shown here. Equal values may be shown once. The campaign covered roughly 5,500 compounds. About 2,000 (36%) were called active. Inconclusive results (about 18%) are left out. No stated cut-off is given here; in the data, active means normalized growth mostly below about 0.91 (no sharp cut-off); inconclusive means no clear call, values can overlap the other calls; inactive means mostly above about 0.92. The list shows a part of the results.

Assay: chemical genetic growth profiling, strain panel (AID 1159580);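 further: tested at 20 µM; growth read once vehicle control cultures reached saturation at 30 °C; 1 = growth at the plate median or of vehicle wells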
Conditions: S. cerevisiae deletion strains, growth OD

Measured: normalized growth

Cn1c(=O)c2c(ncn2C)n(C)c1=O
inactive: locus YAL013W, strain DEP1, stronger effect = lower value 0.997 | locus YAL021C, strain ccr4, stronger effect = lower value 1.01 | locus YAL026C, strain drs2, stronger effect = lower value 0.975 | locus YAL030W, strain snc1, stronger effect = lower value 0.97 | locus YAL040C, strain CLN3, stronger effect = lower value 1.02 | locus YBL061C, strain skt5, stronger effect = lower value 0.962 | locus YBR009C, strain hhf1, stronger effect = lower value 0.94 | locus YBR021W, strain FUR4, stronger effect = lower value 1.01 | locus YBR023C, strain chs3, stronger effect = lower value 0.978 | locus YBR171W, strain sec66, stronger effect = lower value 0.94 | locus YBR229C, strain ROT2, stronger effect = lower value 0.998 | locus YBR231C, strain swc5, stronger effect = lower value 0.989 | locus YBR279W, strain paf1, stronger effect = lower value 0.982 | locus YCL011C, strain gbp2, stronger effect = lower value 0.922 | locus YCL016C, strain dcc1, stronger effect = lower value 0.936 | locus YCL029C, strain bik1, stronger effect = lower value 1.02 | locus YCL061C, strain MRC1 (second series), stronger effect = lower value 1.01 | locus YCL061C, strain MRC1, stronger effect = lower value 0.98 | locus YCL069W, strain vba3, stronger effect = lower value 0.973 | locus YCR088W, strain abp1, stronger effect = lower value 0.983 | locus YDL005C, strain med2, stronger effect = lower value 0.99 | locus YDL035C, strain GPR1, stronger effect = lower value 1.02 | locus YDL040C, strain nat1, stronger effect = lower value 0.987 | locus YDL074C, strain BRE1, stronger effect = lower value 1.03 | locus YDL101C, strain DUN1, stronger effect = lower value 0.999 | locus YDL134C, strain PPH21, stronger effect = lower value 0.992 | locus YDL185W, strain tfp1, stronger effect = lower value 1.02 | locus YDL192W, strain arf1, stronger effect = lower value 1 | locus YDR001C, strain nth1, stronger effect = lower value 0.966 | locus YDR069C, strain doa4, stronger effect = lower value 0.961 | locus YDR101C, strain arx1, stronger effect = lower value 1.04 | locus YDR137W, strain rgp1, stronger effect = lower value 0.943 | locus YDR150W, strain NUM1, stronger effect = lower value 0.998 | locus YDR159W, strain sac3, stronger effect = lower value 0.961 | locus YDR162C, strain NBP2, stronger effect = lower value 0.998 | locus YDR195W, strain ref2 0.99 | locus YDR297W, strain sur2, stronger effect = lower value 0.98 | locus YDR318W, strain mcm21, stronger effect = lower value 0.99 | locus YDR334W, strain swr1, stronger effect = lower value 0.914 | locus YDR335W, strain msn5, stronger effect = lower value 0.969 | locus YDR363W, strain ESC2, stronger effect = lower value 0.985 | locus YDR388W, stronger effect = lower value 1 | locus YDR392W, strain spt3, stronger effect = lower value 0.942 | locus YDR502C, strain sam2, stronger effect = lower value 1.01 | locus YEL003W, strain gim4, stronger effect = lower value 0.979 | locus YEL037C, strain rad23, stronger effect = lower value 0.972 | locus YEL061C, strain CIN8 (second series), stronger effect = lower value 0.977 | locus YEL061C, strain CIN8, stronger effect = lower value 0.996 | locus YER002W, strain NOP16, stronger effect = lower value 1.01 | locus YER015W, strain faa2, stronger effect = lower value 0.971 | locus YER016W, strain bim1, stronger effect = lower value 0.948 | locus YER110C, stronger effect = lower value 1.01 | locus YER111C, strain swi4, stronger effect = lower value 0.949 | locus YER155C, strain BEM2 (second series), stronger effect = lower value 1 | locus YER155C, strain BEM2, stronger effect = lower value 0.994 | locus YER167W, strain BCK2, stronger effect = lower value 1 | locus YFR010W, strain ubp6, stronger effect = lower value 0.96 | locus YGL078C, strain dbp3, stronger effect = lower value 1.02 | locus YGL086W, strain mad1, stronger effect = lower value 1.01 | locus YGL167C, strain pmr1, stronger effect = lower value 0.945 | locus YGL173C, strain kem1, stronger effect = lower value 0.938 | locus YGL227W, strain vid30, stronger effect = lower value 0.97 | locus YGL240W, strain doc1, stronger effect = lower value 0.987 | locus YGL248W, strain PDE1, stronger effect = lower value 1 | locus YGL253W, strain hxk2, stronger effect = lower value 0.982 | locus YGR078C, strain PAC10, stronger effect = lower value 0.995 and 0.992 | locus YGR135W, strain pre9, stronger effect = lower value 0.999 | locus YGR229C, strain SMI1, stronger effect = lower value 0.995 | locus YGR252W, strain gcn5, stronger effect = lower value 1.01 | locus YHR013C, strain ard1, stronger effect = lower value 0.947 | locus YHR027C, strain rpn1, stronger effect = lower value 0.932 | locus YHR030C, strain SLT2, stronger effect = lower value 1 and 1.02 | locus YHR079C, strain IRE1 (second series), stronger effect = lower value 1.01 | locus YHR079C, strain IRE1, stronger effect = lower value 0.993 | locus YHR094C, strain hxt1, stronger effect = lower value 1.01 | locus YHR129C, strain ARP1, stronger effect = lower value 0.996 | locus YHR142W, strain chs7, stronger effect = lower value 0.899 | locus YHR200W, strain rpn10, stronger effect = lower value 1.02 | locus YIL066C, strain RNR3, stronger effect = lower value 1.01 | locus YIL073C, strain SPO22, stronger effect = lower value 1.04 | locus YIL125W, strain kgd1, stronger effect = lower value 1.01 | locus YIR030C, strain dcg1, stronger effect = lower value 0.999 | locus YJL092W, strain hpr5, stronger effect = lower value 0.956 | locus YJL095W, strain BCK1 (second series), stronger effect = lower value 0.967 | locus YJL095W, strain BCK1, stronger effect = lower value 0.985 and 1.04 | locus YJL115W, strain asf1, stronger effect = lower value 0.939 | locus YJL129C, strain trk1, stronger effect = lower value 0.95 | locus YJL134W, strain LCB3, stronger effect = lower value 1 | locus YJL154C, strain vps35, stronger effect = lower value 0.976 | locus YJL164C, strain tpk1, stronger effect = lower value 0.964 | locus YJL166W, strain qcr8, stronger effect = lower value 0.977 | locus YJL168C, strain set2, stronger effect = lower value 0.997 | locus YJL187C, strain SWE1 (second series), stronger effect = lower value 1.01 | locus YJL187C, strain SWE1, stronger effect = lower value 0.966
